Hits are enriched below; roughly 4.8% of the tested compounds scored in any of these assays.
SMARCA2 activ – SMARCA2 function activation, primary screen; MG213 cells, MMTV-luciferase reporter, dexamethasone, overnight; activation, % at 9.1 µM; 370,000 compounds, 1% hits; in the data active = activation above about 7.8%;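 also: 0% = vehicle wells and 100% = reference activator wells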
hcDAF-12 act – H. contortus DAF-12 activation, primary screen; HEK293 hcDAF-12 lit1-tk-luc reporter, luminescence; 0% DMSO, 100% Δ7-dafachronic acid; activation, % at 6.8 µM; 370,000 compounds, 1.4% hits; AID 652067;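 active = activation above the mean of all tested compounds plus 3 SD, cut at about 5.5% in these data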;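 also: 100% = response to 3 µM Δ7-dafachronic acid high control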
ssDAF12 agonist – activates DAF-12 receptor from parasite S. stercoralis | activation, % at 6.8 µM | 370,000 compounds, 1% hits | HEK293 ssDAF-12/GRIP1 lit1-tk-luc reporter, luminescence; % of 3 µM dafachronic acid response | AID 652126;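 active = activation above the mean over all tested compounds plus 3 SD, cut at about 0.9% in these data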;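 also: 0% = DMSO-only wells and 100% = 3 µM delta7-dafachronic acid wells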
DAX1 inh-1 – NR0B1 (DAX1) inhibition; P51843; HEK293 Gal4-DAX1 luciferase reporter, luminescence; inhibition, % at 6.75 µM; 340,000 compounds, 0.99% hits; AID 504766;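 active = inhibition above the mean over all tested compounds plus 3 SD, cut at about 4.2% in these data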;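 also: 0% = DAX1-transfected cells with DMSO and 100% = empty-vector control cells with DMSO; inhibition shows as a rise in luminescence from relieved DAX1 repression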
Target sequence (P51843 207-470 limits assumed): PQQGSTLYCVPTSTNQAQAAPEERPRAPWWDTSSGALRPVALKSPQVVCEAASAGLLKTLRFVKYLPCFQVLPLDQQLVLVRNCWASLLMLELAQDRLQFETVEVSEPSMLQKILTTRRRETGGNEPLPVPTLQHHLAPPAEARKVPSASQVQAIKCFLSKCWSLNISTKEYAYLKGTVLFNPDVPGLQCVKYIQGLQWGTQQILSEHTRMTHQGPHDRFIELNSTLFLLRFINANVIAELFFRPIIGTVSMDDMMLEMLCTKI
hgDAF12 agonist – hgDAF-12 agonism, primary luciferase screen; 370,000 compounds, 1.8% hits; AID 687014; activation, % at 6.8 µM; HEK293 GAL4-hgDAF12 UAS-luciferase reporter, agonist luminescence; normalized to butyrate control;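 active = activation above a cutoff set at the mean of all screened compounds plus 3 SD, cut at about 10% in these data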;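 also: 0% = DMSO wells and 100% = sodium butyrate wells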
DAX1 inh-2 – blocks DAX1 repression of SF-1 activated StAR promoter | HEK293T StAR-luciferase reporter, SF-1/DAX-1 repression relief | inhibition, % at 6.8 µM | 370,000 compounds, 1.1% hits | AID 652010;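 active = inhibition above the mean over all tested compounds plus 3 SD, cut at about 3.6% in these data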;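 also: 0% = DAX-1 cells with DMSO and 100% = cells lacking DAX-1 with DMSO; higher inhibition means more luminescence from relief of DAX-1 repression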
* hit, by the source's call; · = no result shown.

SMILES | SMARCA2 activ | hcDAF-12 act | ssDAF12 agonist | DAX1 inh-1 | hgDAF12 agonist | DAX1 inh-2
Cc1ccc2nc(-c3ccccc3)c(Cc3ccsc3)n2c1 | 4 | 1 | 2.1* | · | 10 | 3
Cc1cc(NC(=O)c2ccoc2C)ccc1Br | 4 | 3 | 0 | 2 | 9 | 3.7*
Cc1ccc(C(=O)N2c3ccccc3N=C(c3ccccc3)C2C(=O)NC(C)C)cc1 (stereo not drawn) | 0 | 3 | 1.0* | · | 10 | 2
CNC(=O)CCC(=O)Nc1ccc(C)cc1 | 1 | 0 | -2 | 4.7* | 1 | -1
CCCCOc1ccc(-c2cn3ccccc3n2)cc1[N+](=O)[O-] | 7 | 1 | -1 | -1 | 11* | 0
Cn1c(Cc2nc3ccccc3n2C)nc2ccccc21 | 0 | -1 | -1 | 0 | -1 | -1
CSc1ccccc1OCc1cc(C(=O)NCc2ccc(C)s2)no1 | 1 | 1 | -1 | 0 | 2 | 0
N#CCSc1ccc(-c2nc3ccccc3[nH]2)cn1 | 0 | 2 | 0 | 0 | 11* | 3
COc1ccc(/C=N/Nc2nc(-c3cccnc3)nc3ccccc23)cc1OC | -3 | -2 | -2 | -2 | -1 | -2
CCOC(=O)c1c(N)n[nH]c1-c1ccc(OC)cc1 | -3 | -1 | -1 | -1 | 1 | 0
CCCCN(C)C(=O)C1CCN(c2ccc(S(=O)(=O)N3CCOCC3)cc2[N+](=O)[O-])CC1 | -1 | -2 | -1 | -2 | -1 | 0
O=C(Nc1nc2ccccc2[nH]1)c1cc(F)cc(F)c1 | 8 | 5.6* | 1 | 1 | 10 | 2
O=C(Nc1ccc(F)cc1)C(c1ccncc1)N1CCN(c2cccc(C(F)(F)F)n2)CC1 (stereo not drawn) | -4 | -2 | 0 | · | 0 | -1
CCCN=C1N(C)C[C@@H]2[C@@H]3C(=O)N(C)C(=O)[C@@H]3[C@](CC)(C(=O)OC)N12 | 6 | -2 | -1 | 0 | 4 | 1
Cc1ccc(N(NC(=O)C(O)(c2ccccc2)c2ccccc2)C(=O)CCl)cc1 | -9 | -2 | -2 | -1 | 3 | -1
CC(C)(C)c1ccc(S(=O)(=O)N2CCCC2C(=O)N2CCN(c3ccccc3)CC2)cc1 (stereo not drawn) | -8 | -4 | 0 | · | 0 | -1
O=C(NCCc1c[nH]c2ccccc12)c1ccccc1 | 2 | 2 | -1 | 1 | 7 | 0
N#Cc1c(Cl)c(Cl)c2nnc(-c3ccc(Br)cc3)n2c1Cl | 1 | 3 | 1.2* | · | 2 | -1
CCCC1NC(=O)c2cc3ccccc3cc2-n2c1nc1cc(Cl)ccc1c2=O (stereo not drawn) | 1 | 1 | 1.4* | 1 | 0 | 1
C/C(=N\Nc1ccc(C(F)(F)F)cn1)c1ccncc1 | 3 | 0 | -1 | 0 | 4 | 4.0*
CC(C)(C)Nc1nc2cc([N+](=O)[O-])ccc2o1 | -2 | 0 | -1 | 0 | 0 | 0
CCOCCCn1c(=NC(=O)c2ccco2)c(C(=O)OCC)cc2c(=O)n3cccc(C)c3nc21 | 7.8* | -1 | 0 | 0 | 5 | 0
C[C@H](NC(=O)C1CCN(S(=O)(=O)c2ccccc2)CC1)C(=O)NCc1cccnc1 | -2 | -1 | -2 | 1 | -1 | -1
COc1ccc(-c2nn(-c3ccccc3)cc2/C=C2/SC(=S)N(CCC(=O)O)C2=O)cc1 | 3 | -2 | -1 | -1 | 4 | 0
CC(C)CN(CCCNC(=O)CN1C(=O)CSc2ccc(S(=O)(=O)N3CCOCC3)cc21)CC(C)C | 2 | -1 | 0.9* | 1 | 0 | 2
COC(=O)C[C@@H]1OC[C@H](C(C)C)N1S(=O)(=O)c1ccc(C)cc1 | -5 | -2 | -1 | · | -1 | 1
Cc1[nH]n(-c2ccccc2)c(=O)c1C=NCC1CCCO1 (stereo not drawn) | 1 | 1 | 1.0* | -1 | 3 | 1
Cc1cc(C(=O)CSc2nnc(-c3ccncc3)n2-c2ccccc2)c(C)n1C | -2 | -2 | -1 | 7.4* | -1 | -2
COc1ccc(CNC(=O)COC(=O)c2nc3nc(C)cc(C)n3n2)cc1 | -3 | 2 | -1 | 1 | -3 | 0
O=C(Oc1ccc(Cl)c2cccnc12)c1cccc([N+](=O)[O-])c1 | 0 | 3 | 0 | 0 | 1 | 0

Screening data deposited in PubChem by The Scripps Research Institute Molecular Screening Center.
